Records with an inconclusive call do not appear. Unmarked numbers belong to inactive results. The source made the active and inactive calls. Calls follow the shape of the dose curve; as a rule, active = well fitted cell-killing curve with a large enough effect; inconclusive = small, poorly fitted or top-dose-only effect, or effect the other way; inactive = no such curve, though single readings can be large or run the other way.
Experiment: Quantitative High-Throughput drug screen in 47 multiple myeloma cell lines against the NCATS MIPE library collection: MM1R_ATCC cell viability assay (AID 1918981); also: nearly all actives have a fitted effect of over 35% in size
Details: MM1R multiple myeloma cells, CellTiter-Glo viability, 48 h; series mostly up to 45.8 µM; viability (% of control): at the top concentration
From the text: PI: Beverly A. Mock Ph.D.
Laboratory of Cancer Biology and Genetics,
Center for Cancer Research, National Cancer Institute,
National Institute of Health, Bethesda, Maryland
Drug resistance and disease progression are common in multiple myeloma (MM) patients, underscoring the need for new therapeutic combinations. […] We hypothesized that effective combinations would reduce MYC expression and enhance p16 activity. […] These preclinical data identify potentially useful drug combinations for evaluation in drug-resistant MM and reveal potential mechanisms of combined drug sensitivity.
Described herein is the primary MIPE qHTS used to cherrypick compounds. Validated compounds were then further tested for potential synergistic activiy.
[1] Peat TJ, Gaikwad SM, Dubois W, Gyabaah-Kessie N, Zhang S, Gorjifard S, Phyo Z, Andres M, Hughitt VK, Simpson RM, Miller MA, Girvin AT, Taylor A, Williams D, D'Antonio N, Zhang Y, Rajagopalan A, Flietner E, Wilson K, Zhang X, Shinn P, Klumpp-Thomas C, McKnight C, Itkin Z, Chen L, Kazandijian D, Zhang J, Michalowski AM, Simmons JK, Keats J, Thomas CJ, Mock BA. Drug combinations identified by high-throughput screening promote cell cycle transition and upregulate Smad pathways in myeloma. Cancer Lett. 2023 Aug 1;568:216284. doi: 10.1016/j.canlet.2023.216284. Epub 2023 Jun 24. PMID: 37356470; PMCID: PMC10408729.
SEQUENCE No. (e.g., 1, 2, 3, etc.); […] (e.g., Cells, Incubation, Reagent, etc.); VALUE and DESCRIPTION.
1; Cells; 5 uL; white, solid bottom 1536-well Greiner assay plate.
2; Compounds; 23 nL; Kalypsis pin tool (Wako USA) equipped with a 1536-well pin head to transfer to the assay plates.
3; Incubation; 48 hours; 37C incubation.
4; Reagent;5uL; CellTiter Glo (Promega).
5; Detector; 425V; Luminescence; Viewlux PerkinElmer.
NOTES (numbers refer to Sequence numbers above)
1. The cell-based screening methods employed in this study were like those previously published. Briefly, the corresponding myeloma cell lines were screened in 1,536-well plates with 500 cells, 5-uL per well for inhibition of cell viability (assessed by measuring ATP levels with CellTiterGlo).
2. NCATS MIPE 4.0 library of approved and investigational drugs were added using the Kalypsis pin tool. Wells treated with DMSO only for 100% viability and media only for 0% viability were used as controls.
3. The assay plates were covered and incubated for 48 hours in a 37C, 5% CO2 incubator with controlled humidity.
4. After 48 hours, CellTilter-GloTM luminescent substrate mix (Promega) reagent was added to the assay plate and plates we incubated for 5 min at room temperature.
5. Signal was measured as median relative luminescence units on a ViewLux (PerkinElmer) multiplate reader.
[1] Heske CM, Davis MI, Baumgart JT, Wilson K, Gormally MV, Chen L, Zhang X, Ceribelli M, Duveau DY, Guha R, Ferrer M, Arnaldez FI, Ji J, Tran HL, Zhang Y, Mendoza A, Helman LJ, Thomas CJ. Matrix Screen Identifies Synergistic Combination of PARP Inhibitors and Nicotinamide Phosphoribosyltransferase (NAMPT) Inhibitors in Ewing Sarcoma. Clin Cancer Res. 2017 Dec 1;23(23):7301-7311. doi: 10.1158/1078-0432.CCR-17-1121. Epub 2017 Sep 12. PMID: 28899971; PMCID: PMC6636827.
Potency is read from the fitted curve at half-maximal effect.

Row | SMILES | Potency | viability (% of control) [%]
1 | CC(C)N[C@@H]1CCn2c(=O)[nH]c3cccc(c32)[C@@H]1O | 6.62 µM (active) | –
2 | CC(O)=C(C#N)C(=O)Nc1cc(Br)ccc1Br | 20.9 µM (active) | –
3 | C[C@@]12OC(=O)[C@]1([C@@H](O)[C@@H]1C=CCCC1)NC(=O)[C@H]2CCCl | 0.0037 µM (active) | –
4 | O=c1[nH]c2ccccc2n1C1CCN(Cc2ccc(-c3[nH]c4cc5ncnc5cc4nc3-c3ccccc3)cc2)CC1 | 16.6 µM (active) | –
5 | COc1ccc2c(c1)[C@]13CCCCC1C(C2)N(C)CC3 (stereo not given in full) | – | 102
6 | C=CCON=C(C[C@H]1O[C@@H]2O[C@]3(C)CC[C@@H]4[C@H](C)CC[C@@H]([C@H]1C)[C@@]24OO3)[C@H]1O[C@@H]2O[C@]3(C)CC[C@H]4[C@H](C)CC[C@@H]([C@@H]1C)[C@@]24OO3 | 0.296 µM (active) | –
7 | COC1=CC(C)=C[C@@H](C)[C@@H](O)[C@@H](C)CC(C)=CC=C[C@H](OC)[C@H]([C@@H](C)[C@@H](O)[C@H](C)[C@@]2(O)C[C@@H](O)[C@H](C)[C@@H](C(C)C)O2)OC1=O | 1.66 µM (active) | –
8 | CN1[C@H]2CC(O)C[C@H]1[C@H]1O[C@H]12 (stereo not given in full) | 16.6 µM (active) | –
9 | Clc1ccccc1C(c1ccccc1)(c1ccccc1)n1cccn1 | 23.5 µM (active) | –
10 | C[C@H]([C@H](O)CCC(C)(C)O)[C@H]1CC[C@@]2(O)C3=CC(=O)[C@@H]4C[C@@H](O)[C@@H](O)C[C@]4(C)[C@@H]3CC[C@]12C | – | 116
11 | O=C(O)CNC(=O)c1c(O)c2ccccc2n(Cc2ccccc2)c1=O | – | 113
12 | CCOC(=O)Nc1ccc(NCc2ccc(F)cc2)cc1N | – | 107
13 | CN[C@@H]1Cc2cccc3[nH]c(=O)n(c23)C1 | – | 92.6
14 | C=C[C@@H]1CN2CCC1C[C@@H]2[C@@H](O)c1ccnc2ccccc12 (stereo not given in full) | 16.6 µM (active) | –
15 | COc1cc([C@@H]2c3cc4c(cc3[C@@H](O)C3COC(=O)C32)OCO4)cc(OC)c1O (stereo not given in full) | 0.0833 µM (active) | –
16 | CCOP(=O)(OCC)C(C)NC(=O)N(CCCl)N=O (stereo not given) | – | 122
17 | CCc1c(C(=O)C(N)=O)c2c(OCC(=O)O)cccc2n1Cc1ccccc1 | – | 108
18 | N#C[C@H](O[C@@H]1O[C@H](CO[C@@H]2O[C@H](CO)[C@H](O)[C@H](O)[C@H]2O)[C@H](O)[C@H](O)[C@H]1O)c1ccccc1 | 29.6 µM (active) | –
19 | c1ccc2c(CN3CCNCC3)cccc2c1 | – | 91.5
20 | C[C@]12COC(=O)C[C@@H]1CC[C@@H]1[C@H]2CC[C@@]2(C)[C@H]1CC[C@]2(C)O | – | 118

Row | SMILES | Potency | viability (% of control) [%]
21 | C1=C2CCCN[C@H]2[C@@H]2C[C@H]1[C@@H]1CCCCN1C2 | – | 94.1
22 | O=C(Oc1ccc([N+](=O)[O-])cc1)N1CCN(Cc2cccc(Oc3ccccc3)c2)CC1 | – | 108
23 | CO[C@H]1CCC(O[C@H]2C[C@H]([C@]3(C)CC[C@]4(C[C@H](O)[C@@H](C)[C@@H]([C@@H](C)C=C(C)C(=O)[C@H](C)C[C@H](C)C(=O)O)O4)O3)O[C@]3(O[C@@H]([C@H]4O[C@@](O)(CO)[C@H](C)C[C@H]4C)C[C@H]3C)[C@H]2C)O[C@H]1C (stereo not given in full) | 1.05 µM (active) | –
24 | c1cc2c(cc1[C@H]1OC[C@H]3[C@H]1CO[C@H]3c1ccc3c(c1)OCO3)OCO2 | – | 121
25 | CC(N[C@H]1C[C@H]1c1ccccc1)c1ccc2c(c1)OCCO2 (stereo not given in full) | – | 124
26 | Cc1nc(-c2ccc(-c3ccc(C(=O)N4CCc5cc6c(cc54)C4(CCN(C)CC4)CO6)cc3)c(C)c2)no1 | – | 133
27 | O=c1cccc2n1CC1CNC[C@H]2C1 | – | 127
28 | CCN1CCN(C(=O)Cc2ccc(Nc3ncc(F)c(Nc4ccc(C(=O)Nc5ccccc5Cl)cc4)n3)cc2)CC1 | 5.9 µM (active) | –
29 | COC[C@H]1OC(=O)c2coc3c2[C@@]1(C)C1=C(C3=O)[C@@H]2CC[C@H](O)[C@@]2(C)C[C@@H]1OC(C)=O | 0.332 µM (active) | –
30 | O=[N+]([O-])c1ncc[nH]1 | – | 122
31 | CC(=CCCC1=CCC(C2=CC(=O)OC2O)OC1O)CCC1=C(C)CCCC1(C)C (stereo not given) | – | 107
32 | CN1CCN(c2ccc([N+](=O)[O-])c3no[n+]([O-])c23)CC1 | 20.9 µM (active) | –
33 | CC(C)[C@]12O[C@@H]1[C@@H]1O[C@]13[C@]1(O[C@H]1C[C@@H]1C4=C(CC[C@@]13C)C(=O)OC4)[C@H]2O | – | 1.88
34 | COc1ccc2c(c[n+](C)c3c4cc5c(cc4ccc23)OCO5)c1OC | 2.35 µM (active) | –
35 | CCNC(=O)CC1N=C(c2ccc(Cl)cc2)c2cc(OC)ccc2-n2c(C)nnc21 (stereo not given) | 14.8 µM (active) | –
36 | CC(C)(O)C=CC(=O)[C@](C)(O)[C@H]1[C@H](O)C[C@]2(C)[C@@H]3CC=C4[C@@H](C=C(O)C(=O)C4(C)C)[C@]3(C)C(=O)C[C@@]12C | 0.0372 µM (active) | –
37 | CC(C)(C)[C@]1(O)C[C@@H]2OC(=O)C[C@@]23C(=O)O[C@@H]2OC(=O)[C@H](O)C213 (stereo not given in full) | – | 115
38 | COC(=O)[C@@H](N)CCCN=C(N)N[N+](=O)[O-] | – | 131
39 | C[C@]12CC[C@H](O)CC1=CC[C@H]1[C@H]3CCC(=O)[C@@]3(C)CC[C@@H]12 | – | 93.9
40 | COc1ccc(N(C(=O)Oc2c(C)cccc2C)c2ccnc(Nc3ccc(N4CCN(C)CC4)cc3)n2)c(OC)c1 | 2.35 µM (active) | –

Source: PubChem BioAssay (NCATS)
